Consider ten compounds from PubChem BioAssay (NCI).

The panel holds about 83,000 compounds, 20% with a hit somewhere; the sample as a whole holds those more often.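 Method: cells in 96-well plates; compound added at one concentration; 48 h incubation; percent growth measured; values under 10 scored active.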 Values without a mark were called inactive. Active and inactive are the calls of the source.

Test systems include NCI-H226 lung; NCI-H322M lung; HOP-62 NSCLC; NCI-H460 lung; HOP-92 NSCLC; NCI-H522 lung; A549/ATCC NSCLC; 786-0 renal; COLO 205 colon; DU-145 prostate; K-562 leukemia; MALME-3M melanoma; MDA-MB-231 breast; RXF 393 renal; SF-268 CNS; SF-539 CNS; UACC-257 melanoma; M14 melanoma; SF-295 CNS.
What all share (assay): NCI-60 one-dose screen, 48 h (100 = growth as untreated, 0 = no growth, -100 = all killed)
Conditions in all cases: 10 µM unless noted

Take `CCc1ccc(-c2ccc(Nc3ccccc3)nn2)cc1S(N)(=O)=O`: the growth is 86.8% with NCI-H226 lung; 107% in the assay on NCI-H322M lung; 92.9% with HOP-62 NSCLC; 51.2% in the assay on NCI-H460 lung; 80.2% in the assay with HOP-92 NSCLC; 71.5% with NCI-H522 lung. Further, the growth with A549/ATCC NSCLC is 80.5%; in the assay with 786-0 renal it was 94.3%; with COLO 205 colon, 94.8%; with DU-145 prostate, 77.1%; in the assay on K-562 leukemia it was 12.5%; in the assay with MALME-3M melanoma it was 71.4%. For the same compound, the growth in the assay on MDA-MB-231 breast is 69.3%; in the assay on RXF 393 renal, 77.3%; in the assay on SF-268 CNS, 78.6%; in the assay with SF-539 CNS it was 84.3%; with UACC-257 melanoma it was 83.7%; in the assay with M14 melanoma, 67.1%.

With `CC1(C)C(=O)/C(=C\c2ccccn2)C[C@]2(C)[C@H]3CC[C@@H]4[C@@H](C(=O)/C=C/c5ccccn5)CC[C@@]4(C)[C@]3(C)CC[C@@H]12`, the growth in the assay on NCI-H226 lung is -33.8% (active); in the assay on NCI-H322M lung it was 21.3%; with HOP-62 NSCLC, -26.7% (active); in the assay with NCI-H460 lung it was -36.2% (active); in the assay on HOP-92 NSCLC it was -31.9% (active); in the assay on NCI-H522 lung it was -23.3% (active). The growth in the assay on A549/ATCC NSCLC is 5.27% (active); with 786-0 renal it was -69.4% (active); in the assay with COLO 205 colon, -34.4% (active); with DU-145 prostate, -77.1% (active); with K-562 leukemia it was 0.811% (active); in the assay on MALME-3M melanoma, -35.8% (active). The growth in the assay with MDA-MB-231 breast is -60% (active); in the assay with RXF 393 renal, -90.7% (active); with SF-268 CNS it was 9.75% (active); with SF-295 CNS, -77.9% (active); in the assay on SF-539 CNS, -43.5% (active); in the assay with UACC-257 melanoma it was 7.39% (active). The growth in the assay with M14 melanoma was 3.45% (active).

`CCc1cccc(CC)c1NC(=O)c1sc2nc3c(cc2c1N)CCCC3`: the growth with NCI-H226 lung was 83.2%; with NCI-H322M lung, 92.8%; with HOP-62 NSCLC, 50.5%; in the assay with NCI-H460 lung, 91.1%; with HOP-92 NSCLC, 51.2%; in the assay on NCI-H522 lung, 41.9%. In addition, the growth in the assay with A549/ATCC NSCLC is 69.7%; in the assay with 786-0 renal, 87.8%; in the assay with COLO 205 colon it was 105%; in the assay on DU-145 prostate, 98.6%; in the assay on K-562 leukemia it was 26.6%; in the assay with MALME-3M melanoma it was 54.3%. Besides, the growth with MDA-MB-231 breast was 79.5%; with RXF 393 renal, 81.6%; in the assay on SF-268 CNS it was 82.6%; with SF-295 CNS it was 45.7%; in the assay on SF-539 CNS, 74.5%; in the assay with M14 melanoma, 52%.

For `CCOc1ccc(NC(=O)c2ccoc2COc2ccccc2)cc1`, the growth was 111% in the assay on NCI-H226 lung; 99.7% in the assay with NCI-H322M lung; 111% in the assay with HOP-62 NSCLC; 112% with NCI-H460 lung; 95.2% in the assay on HOP-92 NSCLC; 93.9% with NCI-H522 lung. In addition, the growth was 103% with A549/ATCC NSCLC; 105% in the assay with 786-0 renal; 123% in the assay with COLO 205 colon; 106% in the assay with DU-145 prostate; 88.8% in the assay with K-562 leukemia; 100% in the assay with MALME-3M melanoma. The growth in the assay with MDA-MB-231 breast was 98.7%; in the assay with RXF 393 renal, 106%; in the assay with SF-268 CNS it was 97.8%; in the assay on SF-295 CNS, 101%; in the assay on SF-539 CNS, 98.5%; with UACC-257 melanoma it was 106%. Moreover, the growth with M14 melanoma is 104%.

Turning to `O=C(/C=C/c1ccc2ccccc2c1)Nc1ncc(Cc2ccccc2)s1`, the growth with NCI-H226 lung is 46%; with HOP-62 NSCLC it was 56.7%; with NCI-H460 lung it was 30.8%; in the assay with HOP-92 NSCLC it was 78.2%; with NCI-H522 lung it was 72.8%; in the assay on A549/ATCC NSCLC, 21.6%. Also, the growth with 786-0 renal was 34.2%; in the assay with COLO 205 colon, 55.8%; with DU-145 prostate, 70.4%; in the assay on K-562 leukemia, 70.6%; in the assay on MALME-3M melanoma it was 51%; in the assay on MDA-MB-231 breast, 28.5%. Besides, the growth is 93.3% with RXF 393 renal; 73.8% in the assay on SF-268 CNS; 36.8% in the assay on SF-295 CNS; 78.2% in the assay on SF-539 CNS; 94.8% in the assay with UACC-257 melanoma; 59.8% with M14 melanoma.

Turning to `Brc1ccc2[nH]cc(-c3nc(-c4c[nH]c5ncccc45)cs3)c2c1`, the growth in the assay with NCI-H226 lung is 62.4%; with NCI-H322M lung, 42%; in the assay on HOP-62 NSCLC it was 56.6%; with NCI-H460 lung, 15.7%; in the assay with HOP-92 NSCLC, 47.9%; in the assay on NCI-H522 lung, 25%. Moreover, the growth is 22.9% with A549/ATCC NSCLC; 10.4% with 786-0 renal; 18.5% in the assay on COLO 205 colon; 39.8% in the assay with DU-145 prostate; 4.74% (active) in the assay on K-562 leukemia; 24.9% in the assay on MDA-MB-231 breast. Besides, the growth was 21.8% in the assay on RXF 393 renal; 59% in the assay on SF-268 CNS; 5.5% (active) in the assay with SF-295 CNS; 50.9% in the assay with SF-539 CNS; -6.38% (active) in the assay on UACC-257 melanoma.

With `COC(=O)[C@]12CC[C@@H](C)[C@H](C)[C@@H]1C1=CC[C@@H]3[C@@]4(C)C[C@@H](OC(C)=O)[C@H](O)[C@@](C)(CO)[C@@H]4[C@H](O)C[C@@]3(C)[C@]1(C)CC2`, the growth in the assay on NCI-H226 lung was -48.6% (active); with NCI-H322M lung, -93.2% (active); with NCI-H460 lung, -72.6% (active); in the assay on HOP-92 NSCLC, -87.7% (active); in the assay with NCI-H522 lung it was -90.3% (active); with A549/ATCC NSCLC it was -88.3% (active). Further, the growth is -77.3% (active) in the assay with 786-0 renal; -87.8% (active) in the assay with COLO 205 colon; -100% (active) in the assay on DU-145 prostate; -62.7% (active) with K-562 leukemia; -69.1% (active) in the assay with MALME-3M melanoma; -62.3% (active) in the assay on MDA-MB-231 breast. Also, the growth in the assay with RXF 393 renal is -88.9% (active); in the assay with SF-268 CNS it was -84% (active); with SF-295 CNS, -92.2% (active); in the assay with SF-539 CNS it was -90% (active); with M14 melanoma it was -69.1% (active).

Take `CCN1CCN(C(=O)[C@]23CCC(C)(C)C[C@@H]2C2=CC[C@@H]4[C@@]5(C)C/C(=C/c6ccncc6)C(=O)C(C)(C)[C@@H]5CC[C@@]4(C)[C@]2(C)CC3)CC1`: the growth is -42.8% (active) in the assay on NCI-H226 lung; 27% in the assay with NCI-H322M lung; -66.9% (active) with HOP-62 NSCLC; -64.7% (active) in the assay on NCI-H460 lung; -11% (active) in the assay on HOP-92 NSCLC; -59% (active) in the assay with NCI-H522 lung. Further, the growth with A549/ATCC NSCLC was 4.33% (active); in the assay with 786-0 renal, -73.6% (active); in the assay on COLO 205 colon, -15.3% (active); in the assay on DU-145 prostate, -16.9% (active); in the assay with K-562 leukemia, -13.1% (active); in the assay on MALME-3M melanoma, -87.9% (active). Moreover, the growth in the assay with MDA-MB-231 breast is -59.9% (active); with RXF 393 renal it was -93.3% (active); in the assay on SF-268 CNS, 14.8%; in the assay with SF-295 CNS, -55.9% (active); with SF-539 CNS, -96.4% (active); in the assay on UACC-257 melanoma, -2.01% (active). In addition, the growth in the assay on M14 melanoma was -76% (active).

Turning to `COC1=C(Br)C(=O)C(OC)=C(Br)C1=O`, the growth with NCI-H226 lung was 102%; with HOP-62 NSCLC, 111%; with NCI-H460 lung it was 106%; in the assay on HOP-92 NSCLC it was 153%; in the assay on NCI-H522 lung it was 86.3%; with A549/ATCC NSCLC, 102%. In addition, the growth was 103% with 786-0 renal; 110% in the assay on COLO 205 colon; 109% in the assay on DU-145 prostate; 31.7% in the assay on K-562 leukemia; 102% in the assay with MALME-3M melanoma; 119% with RXF 393 renal. Moreover, the growth is 111% in the assay with SF-268 CNS; 111% in the assay with SF-295 CNS; 108% in the assay on SF-539 CNS; 94.4% in the assay with UACC-257 melanoma; 105% in the assay with M14 melanoma.

Regarding `O=C1/C(=C\c2ccc(Br)o2)SC(=S)N1CCc1ccc(O)cc1`, the growth in the assay with NCI-H226 lung is 97.3%; in the assay with NCI-H322M lung, 88.3%; with HOP-62 NSCLC, 83.5%; in the assay with NCI-H460 lung it was 107%; with HOP-92 NSCLC, 55.3%; with NCI-H522 lung, 37.8%. Also, the growth was 100% in the assay on A549/ATCC NSCLC; 78.7% in the assay on 786-0 renal; 97.8% with COLO 205 colon; 43% with DU-145 prostate; 65.6% with K-562 leukemia; 69% in the assay on MALME-3M melanoma. In addition, the growth in the assay on MDA-MB-231 breast was 53.2%; in the assay on RXF 393 renal, 51.9%; in the assay with SF-268 CNS, 96%; in the assay with SF-295 CNS, 94.9%; in the assay with SF-539 CNS it was 52.3%; in the assay with UACC-257 melanoma it was 77.2%. Besides, the growth in the assay on M14 melanoma was 73.7%.
